The values below come from the supplement of paper PMC7261846.

Counter-ions that a name gives are not always drawn. ± gives the uncertainty stated by the source.

The subject of this experiment is Candida albicans SNY425 biofilm. As to the kind of experiment: biofilm OD600 with compound plus antifungal (OD600 (absorbance)); higher = more biofilm remaining.
Where [1] appears, read: assay detail: disruption of 24-h mature biofilm (compound + antifungal for a second 24 h).
The mark [2] stands for this setting: assay detail: sustained inhibition (compound + antifungal during 90-min adherence and 24-h growth).

Regarding `CCOC(=O)c1ccc(OC(=O)CCCCCNC(=N)N)cc1` [Gabexate mesylate] + C[C@@H]1[C@H](O)[C@@H](C)/C=C/C=C/C=C/C=C/C=C/C=C/C=C/[C@H](O[C@@H]2O[C@H](C)[C@@H](O)[C@H](N)[C@@H]2O)C[C@@H]2O[C@](O)(C[C@@H](O)C[C@@H](O)[C@H](O)CC[C@@H](O)C[C@@H](O)CC(=O)O[C@H]1C)C[C@H](O)[C@H]2C(=O)O [amphotericin B] (first compound 12.5 µM), the “biofilm OD600” value was 0.281 ± 0.012 under setting [1] and 0.201 ± 0.0075 under setting [2].
In the case of `COC(=O)N[C@H](C(=O)N[C@@H](Cc1ccccc1)[C@@H](O)CN(Cc1ccc(-c2ccccn2)cc1)NC(=O)[C@@H](NC(=O)OC)C(C)(C)C)C(C)(C)C` [atazanavir] + C[C@@H]1[C@H](O)[C@@H](C)/C=C/C=C/C=C/C=C/C=C/C=C/C=C/[C@H](O[C@@H]2O[C@H](C)[C@@H](O)[C@H](N)[C@@H]2O)C[C@@H]2O[C@](O)(C[C@@H](O)C[C@@H](O)[C@H](O)CC[C@@H](O)C[C@@H](O)CC(=O)O[C@H]1C)C[C@H](O)[C@H]2C(=O)O [amphotericin B] (first compound 12.5 µM), the “biofilm OD600” value by setting is: under setting [1], 0.286 ± 0.013; under setting [2], 0.213 ± 0.0068.
Consider `CC(C)C[C@H](NC(=O)[C@H]1O[C@@H]1C(=O)O)C(=O)NCCCCN=C(N)N` + C[C@@H]1[C@H](O)[C@@H](C)/C=C/C=C/C=C/C=C/C=C/C=C/C=C/[C@H](O[C@@H]2O[C@H](C)[C@@H](O)[C@H](N)[C@@H]2O)C[C@@H]2O[C@](O)(C[C@@H](O)C[C@@H](O)[C@H](O)CC[C@@H](O)C[C@@H](O)CC(=O)O[C@H]1C)C[C@H](O)[C@H]2C(=O)O [amphotericin B] (first compound 12.5 µM), for which the “biofilm OD600” value reads like this: under setting [1], 0.266 ± 0.0082; under setting [2], 0.209 ± 0.0073.
Turning to `O=C(O)CNC(=O)C(CS)Cc1ccccc1` (racemic) [DL-Thiorphan] + C[C@@H]1[C@H](O)[C@@H](C)/C=C/C=C/C=C/C=C/C=C/C=C/C=C/[C@H](O[C@@H]2O[C@H](C)[C@@H](O)[C@H](N)[C@@H]2O)C[C@@H]2O[C@](O)(C[C@@H](O)C[C@@H](O)[C@H](O)CC[C@@H](O)C[C@@H](O)CC(=O)O[C@H]1C)C[C@H](O)[C@H]2C(=O)O [amphotericin B] (first compound 12.5 µM), the “biofilm OD600” value reads like this: under setting [1], 0.264 ± 0.0083; under setting [2], 0.164 ± 0.012.
As to `Nc1ccc(CC(CC(=O)O)C(=O)O)cc1` [4-Amino-D, L-benzylsuccinic acid] + C[C@@H]1[C@H](O)[C@@H](C)/C=C/C=C/C=C/C=C/C=C/C=C/C=C/[C@H](O[C@@H]2O[C@H](C)[C@@H](O)[C@H](N)[C@@H]2O)C[C@@H]2O[C@](O)(C[C@@H](O)C[C@@H](O)[C@H](O)CC[C@@H](O)C[C@@H](O)CC(=O)O[C@H]1C)C[C@H](O)[C@H]2C(=O)O [amphotericin B] (first compound 12.5 µM), the “biofilm OD600” value by setting is: under setting [1], 0.293 ± 0.0096; under setting [2], 0.185 ± 0.0047.
Consider `CC1(C)C[C@@H]1C(=O)N/C(=C\CCCCSC[C@H](N)C(=O)O)C(=O)O` [Cilastatin] + CC[C@H](C)C[C@H](C)CCCCCCCCC(=O)N[C@H]1C[C@@H](O)[C@@H](NCCN)NC(=O)[C@@H]2[C@@H](O)CCN2C(=O)[C@H]([C@H](O)CCN)NC(=O)[C@H]([C@H](O)[C@@H](O)c2ccc(O)cc2)NC(=O)[C@@H]2C[C@@H](O)CN2C(=O)[C@H]([C@@H](C)O)NC1=O [caspofungin] (first compound 12.5 µM), for which the “biofilm OD600” value amounted to 0.283 ± 0.0048 under setting [1] and 0.199 ± 0.02 under setting [2].
Turning to `CC(C)CCNC(=O)[C@H](CC(C)C)NC(=O)[C@H]1O[C@@H]1C(=O)O` + C[C@@H]1[C@H](O)[C@@H](C)/C=C/C=C/C=C/C=C/C=C/C=C/C=C/[C@H](O[C@@H]2O[C@H](C)[C@@H](O)[C@H](N)[C@@H]2O)C[C@@H]2O[C@](O)(C[C@@H](O)C[C@@H](O)[C@H](O)CC[C@@H](O)C[C@@H](O)CC(=O)O[C@H]1C)C[C@H](O)[C@H]2C(=O)O [amphotericin B] (first compound 12.5 µM), the “biofilm OD600” value by setting is: under setting [1], 0.27 ± 0.0079; under setting [2], 0.21 ± 0.0074.
As to `CCOC(=O)[C@H](CCc1ccccc1)N[C@@H](C)C(=O)N1CCC[C@H]1C(=O)O` [Enalapril] + CC[C@H](C)C[C@H](C)CCCCCCCCC(=O)N[C@H]1C[C@@H](O)[C@@H](NCCN)NC(=O)[C@@H]2[C@@H](O)CCN2C(=O)[C@H]([C@H](O)CCN)NC(=O)[C@H]([C@H](O)[C@@H](O)c2ccc(O)cc2)NC(=O)[C@@H]2C[C@@H](O)CN2C(=O)[C@H]([C@@H](C)O)NC1=O [caspofungin] (first compound 12.5 µM), the “biofilm OD600” value reads like this: under setting [1], 0.266 ± 0.012; under setting [2], 0.207 ± 0.011.
For the compound `CC(C)C[C@H](NC(=O)[C@@H](O)[C@H](N)Cc1ccccc1)C(=O)O` [Bestatin·HCl] + CC[C@H](C)C[C@H](C)CCCCCCCCC(=O)N[C@H]1C[C@@H](O)[C@@H](NCCN)NC(=O)[C@@H]2[C@@H](O)CCN2C(=O)[C@H]([C@H](O)CCN)NC(=O)[C@H]([C@H](O)[C@@H](O)c2ccc(O)cc2)NC(=O)[C@@H]2C[C@@H](O)CN2C(=O)[C@H]([C@@H](C)O)NC1=O [caspofungin] (first compound 12.5 µM), the “biofilm OD600” value came to 0.283 ± 0.013 under setting [1] and 0.187 ± 0.0098 under setting [2].
With `CC(C)(C)NC(=O)[C@@H]1C[C@@H]2CCCC[C@@H]2CN1C[C@@H](O)[C@H](Cc1ccccc1)NC(=O)[C@H](CC(N)=O)NC(=O)c1ccc2ccccc2n1` [saquinavir] + CC[C@H](C)C[C@H](C)CCCCCCCCC(=O)N[C@H]1C[C@@H](O)[C@@H](NCCN)NC(=O)[C@@H]2[C@@H](O)CCN2C(=O)[C@H]([C@H](O)CCN)NC(=O)[C@H]([C@H](O)[C@@H](O)c2ccc(O)cc2)NC(=O)[C@@H]2C[C@@H](O)CN2C(=O)[C@H]([C@@H](C)O)NC1=O [caspofungin] (first compound 12.5 µM), the “biofilm OD600” value came to 0.148 ± 0.0056 under setting [1] and 0.042 ± 0.0016 under setting [2].
Take `CCCC[C@@H](C=O)NC(=O)OC(C)(C)C` + CC[C@H](C)C[C@H](C)CCCCCCCCC(=O)N[C@H]1C[C@@H](O)[C@@H](NCCN)NC(=O)[C@@H]2[C@@H](O)CCN2C(=O)[C@H]([C@H](O)CCN)NC(=O)[C@H]([C@H](O)[C@@H](O)c2ccc(O)cc2)NC(=O)[C@@H]2C[C@@H](O)CN2C(=O)[C@H]([C@@H](C)O)NC1=O [caspofungin] (first compound 12.5 µM): the “biofilm OD600” value reads like this: under setting [1], 0.254 ± 0.0097; under setting [2], 0.167 ± 0.0058.
For `O=C(O)CNC(=O)C(CS)Cc1ccccc1` (racemic) [DL-Thiorphan] + OC(Cn1cncn1)(Cn1cncn1)c1ccc(F)cc1F [fluconazole] (first compound 12.5 µM), the “biofilm OD600” value runs as follows: under setting [1], 0.262 ± 0.0084; under setting [2], 0.107 ± 0.0069.
Taken in the same sequence, the figures for `CC(NC(=O)C(Cc1ccccc1)NC(=O)OCc1ccccc1)C(=O)CF` (stereo not drawn) + CC[C@H](C)C[C@H](C)CCCCCCCCC(=O)N[C@H]1C[C@@H](O)[C@@H](NCCN)NC(=O)[C@@H]2[C@@H](O)CCN2C(=O)[C@H]([C@H](O)CCN)NC(=O)[C@H]([C@H](O)[C@@H](O)c2ccc(O)cc2)NC(=O)[C@@H]2C[C@@H](O)CN2C(=O)[C@H]([C@@H](C)O)NC1=O [caspofungin] (first compound 12.5 µM) were 0.3 ± 0.005 and 0.185 ± 0.0046.
As to `CCCC[C@@H](C=O)NC(=O)OC(C)(C)C` + C[C@@H]1[C@H](O)[C@@H](C)/C=C/C=C/C=C/C=C/C=C/C=C/C=C/[C@H](O[C@@H]2O[C@H](C)[C@@H](O)[C@H](N)[C@@H]2O)C[C@@H]2O[C@](O)(C[C@@H](O)C[C@@H](O)[C@H](O)CC[C@@H](O)C[C@@H](O)CC(=O)O[C@H]1C)C[C@H](O)[C@H]2C(=O)O [amphotericin B] (first compound 12.5 µM), the “biofilm OD600” value under setting [1] is 0.259 ± 0.011 and the “biofilm OD600” value under setting [2] came to 0.188 ± 0.0076.
With `CC(C)C[C@H](NC(=O)[C@H]1O[C@@H]1C(=O)O)C(=O)NCCCCN=C(N)N` + CC[C@H](C)C[C@H](C)CCCCCCCCC(=O)N[C@H]1C[C@@H](O)[C@@H](NCCN)NC(=O)[C@@H]2[C@@H](O)CCN2C(=O)[C@H]([C@H](O)CCN)NC(=O)[C@H]([C@H](O)[C@@H](O)c2ccc(O)cc2)NC(=O)[C@@H]2C[C@@H](O)CN2C(=O)[C@H]([C@@H](C)O)NC1=O [caspofungin] (first compound 12.5 µM), the “biofilm OD600” value runs as follows: under setting [1], 0.261 ± 0.01; under setting [2], 0.18 ± 0.008.
Taken in the same sequence, the figures for `COC(=O)C[C@H](NC(=O)[C@H](C)NC(=O)[C@@H](NC(=O)OCc1ccccc1)C(C)C)C(=O)CF` + OC(Cn1cncn1)(Cn1cncn1)c1ccc(F)cc1F [fluconazole] (first compound 12.5 µM) were 0.283 ± 0.0098 and 0.12 ± 0.0089.
For `CCOC(=O)c1ccc(OC(=O)CCCCCNC(=N)N)cc1` [Gabexate mesylate] + CC[C@H](C)C[C@H](C)CCCCCCCCC(=O)N[C@H]1C[C@@H](O)[C@@H](NCCN)NC(=O)[C@@H]2[C@@H](O)CCN2C(=O)[C@H]([C@H](O)CCN)NC(=O)[C@H]([C@H](O)[C@@H](O)c2ccc(O)cc2)NC(=O)[C@@H]2C[C@@H](O)CN2C(=O)[C@H]([C@@H](C)O)NC1=O [caspofungin] (first compound 12.5 µM), the “biofilm OD600” value was 0.26 ± 0.0083 under setting [1] and 0.181 ± 0.006 under setting [2].
Regarding `CC(C)(C)NC(=O)[C@@H]1CN(Cc2cccnc2)CCN1C[C@@H](O)C[C@@H](Cc1ccccc1)C(=O)N[C@H]1c2ccccc2C[C@H]1O` [indinavir] + OC(Cn1cncn1)(Cn1cncn1)c1ccc(F)cc1F [fluconazole] (first compound 12.5 µM), the “biofilm OD600” value was found to be 0.273 ± 0.013 under setting [1] and 0.17 ± 0.015 under setting [2].
The corresponding values for `Cc1ccc(S(=O)(=O)N[C@@H](Cc2ccccc2)C(=O)CCl)cc1` + C[C@@H]1[C@H](O)[C@@H](C)/C=C/C=C/C=C/C=C/C=C/C=C/C=C/[C@H](O[C@@H]2O[C@H](C)[C@@H](O)[C@H](N)[C@@H]2O)C[C@@H]2O[C@](O)(C[C@@H](O)C[C@@H](O)[C@H](O)CC[C@@H](O)C[C@@H](O)CC(=O)O[C@H]1C)C[C@H](O)[C@H]2C(=O)O [amphotericin B] (first compound 4 µM) are 0.25 ± 0.011 and 0.158 ± 0.0081.
